The results in this text go back to PubChem BioAssay AID588441 (Southern Research Specialized Biocontainment Screening …, 2011).

SMILES strings stand for the structures. Inconclusive results are not listed. Calls of active or inactive are those of the source. How the calls were made is not given here.

The nature of the assay: HepG2 cell cytotoxicity, cytotoxicity control, set 5 (AID 588441). The conditions noted are these: series mostly up to 50 µM; viability: at the top concentration.
As to `CC(C)OC(=O)CSc1ncnc2c1cnn2-c1ccccc1`, the “viability” value is 98.7% (inactive).
Next, `CC1CC(C)CN(C(=O)C2CCC(CNc3c(N4CCCCC4)c(=O)c3=O)CC2)C1` (stereo not drawn): 109% [at 15 µM] (inactive); `O=C(NCCc1ccc(Cl)cc1)c1ccc(CNc2c(N3CCOCC3)c(=O)c2=O)cc1`: 99.1% (inactive); `CCOC(=O)CSc1ncnc2c1cnn2-c1ccccc1`: 95.6% (inactive).
Next, `COC(=O)CSc1ncnc2c1cnn2-c1ccc(C)cc1C`: 99% (inactive).
Next, `CCOC(=O)CSc1ncnc2c1cnn2-c1ccc(C)cc1C`: 97.2% (inactive); `CCC(C)NC(=O)CSc1nc2ccccc2c(=O)[nH]1` (stereo not drawn): 100% (inactive); `COc1ccc(N2CCN(C(=O)c3ccc(CNc4c(N5CCOCC5)c(=O)c4=O)cc3)CC2)cc1`: 109% (inactive).

What is called viability is a read-out of living cells in per cent, often relative to untreated cells.
